Bioassay records: PubChem BioAssay, National Center for Advancing Translational Sciences (NCATS)
TSG101-PTAP inh: blocks PTAP/TSG101 interaction to inhibit HIV-1 budding; Q99816; Fluorescence polarization, FITC-PTAP peptide / Tsg101 binding; Potency, µM (series often up to 115 µM), actives largely listed as inhibitors; 340,000 tested, under 10 active; active means well fitted inhibition curve with a large enough effect in the main read-out, with a control signal flat, not every such curve was filed as active; inconclusive means small, poorly fitted or top-dose-only effect, or effect the other way, or a change in a side signal; inactive means no such curve, though single readings can be large or run the other way
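Tsg101 binding domain (10 uM final) was mixed with compound and a FITC-labeled PTAP peptide (50 nM final) in HEPES pH 7.5 buffer with NaCl, Tween 20, EDTA and TCEP; fluorescence polarization was read after 20 min at r.t.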
Vif-A3F inh: Vif-A3F binding inhibition | Potency, µM (top dose mostly 46.1 µM) | HeLa A3F-eYFP + Vif (tagged APOBEC3F with the HIV-1 protein that degrades it), YFP fluorescence increase | hit rate 0.2% among 390,000; further: nearly all actives have a fitted effect of over 65% in size
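HeLa cells stably expressing A3F-eYFP plus Vif, plated and incubated overnight at 37 deg C, then exposed to compounds overnight at 37 deg C. Blocked degradation read as raised yellow fluorescence (Ex 488/Em 500-530).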
S-ASM inh: blocks human secretory acid sphingomyelinase; P17405; placental ASM, HMU-PC fluorogenic substrate, 60 min; Potency, µM (doses to about 57.5 µM), hits mostly inhibitors; hit rate 0.006% among 340,000; AID 504937
Target sequence (P17405 47-631 limits assumed): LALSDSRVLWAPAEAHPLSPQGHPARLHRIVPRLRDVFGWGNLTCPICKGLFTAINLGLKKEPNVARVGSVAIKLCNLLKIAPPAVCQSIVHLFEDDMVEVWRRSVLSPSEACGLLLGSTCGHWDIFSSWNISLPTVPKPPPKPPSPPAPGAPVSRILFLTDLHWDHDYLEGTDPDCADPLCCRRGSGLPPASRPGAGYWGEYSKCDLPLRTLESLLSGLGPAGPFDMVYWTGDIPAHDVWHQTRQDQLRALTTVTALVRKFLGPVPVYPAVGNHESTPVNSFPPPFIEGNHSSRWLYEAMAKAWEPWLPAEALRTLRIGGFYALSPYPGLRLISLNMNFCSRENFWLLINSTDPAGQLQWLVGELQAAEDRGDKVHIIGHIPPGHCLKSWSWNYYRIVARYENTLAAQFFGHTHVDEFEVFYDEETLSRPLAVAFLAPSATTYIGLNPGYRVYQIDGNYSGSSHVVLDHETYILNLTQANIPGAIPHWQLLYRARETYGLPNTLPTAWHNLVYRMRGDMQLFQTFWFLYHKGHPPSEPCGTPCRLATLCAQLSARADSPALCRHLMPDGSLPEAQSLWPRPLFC
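Fluorescence read-out (Ex 386 nm, Em 447 nm) after stopping the reaction at pH 10. Enzyme: ASM from human placenta; substrate HMU-PC0, 9 uM final; 60 min, 37 °C. Compound preincubation 10 min, ambient temperature.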
Akt phos inh: inhibitors of Akt phosphorylation. Neuro2A IGF-stimulated pAkt S473 HTRF, 20 min; active compounds read low. activity change, % for hits at 50 µM. hit rate 0.32% among 360,000. AID 651550; in the data active means activity change below about -80%; inconclusive means mostly about -51% to -80%
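Neuro2A cells (4,500/well, DMEM with 0.5% FBS) were treated with compound at a single 50 µM final concentration, stimulated with 6 nM IGF for 20 min at 37 °C, and lysed. Phospho-Akt Ser473 was read by HTRF as 665/615 ratio ×10^4.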
12-LOX inh: ALOX12 (human) lipoxygenase inhibition; purified 12hLO, xylenol orange hydroperoxide absorbance; Potency, µM (top dose mostly 108 µM), usual class: inhibitors; hit rate 1.1% among 580,000; AID 1671190
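Purified human 12hLO at 150 nM in 25 mM Hepes, 0.01% Triton X-100, pH 7.0, preincubated 15 min at room temperature with compound. Reaction started with 40 uM arachidonic acid, 30 min at room temperature. Hydroperoxide measured by Fe-xylenol orange, 573/405 nm absorbance ratio.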
Vif-APOBEC3G blk: Vif-A3G binding inhibition | Q9HC16 | Potency, µM (series often up to 46.1 µM), most hits filed as inhibitors | HeLa A3G-eYFP + Vif (tagged APOBEC3G with the HIV-1 protein that degrades it), YFP fluorescence, overnight | hit rate 0.076% among 410,000; further: nearly all actives have a fitted effect of over 60% in size
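HeLa cells stably expressing Vif and C-terminally eYFP-tagged A3G, seeded overnight at 37 deg C, then exposed to compound by pintool overnight at 37 deg C. Rise in yellow fluorescence (Ex 488/Em 500-530, Acumen) marks blocked Vif-driven A3G degradation.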
Of the large screens only hits and unclear results are named; the others gave an inactive call. Sampled rows, rich in hits. Any-hit rate of the full collection: about 1.4%. Unless noted, the call rests on the fitted dose curve; in most records, active means well fitted curve in the direction sought with a large enough effect; inconclusive means small, poorly fitted or top-dose-only effect, or another doubt; inactive means no such curve, though single readings can be large; an effect the other way counts as inactive or inconclusive.

c1ccc(-n2cnc3cc(NCc4ccccn4)ccc32)cc1	12-LOX inh inconclusive
COc1ccc2[nH]c(C)cc2c1	none (no result: TSG101-PTAP inh, Vif-A3F inh, S-ASM inh, Akt phos inh, 12-LOX inh)
Cc1cc(OCCn2cc(C(=O)C(F)(F)F)c3ccccc32)ccc1Cl	none (no result: TSG101-PTAP inh, Vif-A3F inh, S-ASM inh, Akt phos inh, Vif-APOBEC3G blk)
CCc1nc(N2CCC(C)CC2)c2oc3ccccc3c2n1	12-LOX inh 11.2µM
O=c1oc2ccccc2c(N2CCCC2)c1NS(=O)(=O)c1ccccc1Cl	none (no result: TSG101-PTAP inh, Vif-A3F inh, S-ASM inh, Akt phos inh, Vif-APOBEC3G blk)
O=C(c1cc(Cl)ccc1F)N1CCN(C(=O)c2nnn3c2COC(c2ccccc2)C3)CC1 (stereo unspecified)	none (no result: TSG101-PTAP inh, Vif-A3F inh, S-ASM inh, Akt phos inh, Vif-APOBEC3G blk)
C#CCOCCOCCOCCNc1nc(N2CCN(C(=O)Cn3cc(CCCCN)nn3)CC2)nc(N2CCN(C(=O)Cn3cc(CCCN=C(N)N)nn3)CC2)n1	12-LOX inh 2.51µM
C=CCN1C(=O)S/C(=C/c2cn(CC(=O)O)c3ccccc23)C1=O	12-LOX inh 31.6µM (no result: TSG101-PTAP inh, Vif-A3F inh, S-ASM inh, Akt phos inh, Vif-APOBEC3G blk)
O=[N+]([O-])c1ccc(N2CCN(Cc3ccccc3)CC2)nc1	none
COc1ccc(-c2cc(N3CCN(C(=O)c4ccc(C#N)cc4)CC3)n[nH]2)cc1	none (no result: TSG101-PTAP inh, Vif-A3F inh, S-ASM inh, Akt phos inh, Vif-APOBEC3G blk)
CC(C(=O)Nc1cc(Cl)cc(Cl)c1)N1CCN(c2ccc(O)cc2)CC1 (stereo unspecified)	12-LOX inh 20µM (no result: TSG101-PTAP inh, Vif-A3F inh, S-ASM inh, Akt phos inh, Vif-APOBEC3G blk)
CCCCCn1c(=S)[nH]c2ncccc2c1=O	none
O=C(CSc1cccc2cccnc12)Nc1cc(C(=O)O)cc(C(=O)O)c1	Vif-A3F inh inconclusive, 12-LOX inh 25µM
Cc1ccc(C2=NC3(CCN(C)CC3)N=C2SCC(=O)Nc2ccc(F)cc2F)cc1	none (no result: TSG101-PTAP inh, Vif-A3F inh, S-ASM inh, Akt phos inh, Vif-APOBEC3G blk)
Cc1ccc([C@H]2C(C(=O)O)=C[C@@H](CC3CCCC3)N2S(=O)(=O)c2ccc(C)cc2)cc1	12-LOX inh 40µM
Oc1ccc(-c2csc(Nc3ncccn3)n2)cc1O	12-LOX inh 40µM, Vif-APOBEC3G blk inconclusive
OCCCn1c(C2CCCN2c2nc(-c3ccc(Cl)cc3)cs2)nc2cc(Cl)c(Cl)cc21 (stereo unspecified)	Vif-A3F inh 22.4µM, S-ASM inh inconclusive
CCCn1c(NC(=S)Nc2ccccc2)nc2ccccc21	12-LOX inh 22.4µM
CCOc1cc2nc(-c3ccc(OC)c(OC)c3)nc(N3CCCC(C)C3)c2cc1OC (stereo unspecified)	none (no result: TSG101-PTAP inh, Vif-A3F inh, S-ASM inh, Akt phos inh, Vif-APOBEC3G blk)
CC(=O)Nc1nc(-c2ccc3c(c2)CCN3S(C)(=O)=O)cs1	none
COc1ccc(C(=O)Sc2ccc(Cl)cc2)cc1OC	Akt phos inh -127.0%
N#CC1=C(N)Oc2c(O)cc3ccccc3c2C1c1ccsc1 (stereo unspecified)	12-LOX inh 44.7µM
CC1(CCc2ccccc2)NC(=O)N(Cc2nnc(-c3ccccc3Br)o2)C1=O (stereo unspecified)	Akt phos inh -108%
Cc1cccc(OCC2(CNC(=O)c3cc(C)nn3C)C[C@@H](O)[C@@H](O)C2)n1 (stereo partly specified)	12-LOX inh 25µM (no result: TSG101-PTAP inh, Vif-A3F inh, S-ASM inh, Akt phos inh, Vif-APOBEC3G blk)
Cc1cc(NC(=O)CSc2nnc(-c3ccc4c(c3)OCCO4)o2)no1	Akt phos inh -81%
O=C(Nc1ccc(C(=O)O)cc1)/C(=C\c1ccco1)NC(=O)c1ccccc1	none
COc1ccc2[nH]c(CO)cc2c1	12-LOX inh 25.1µM (no result: TSG101-PTAP inh, Vif-A3F inh, S-ASM inh, Akt phos inh, Vif-APOBEC3G blk)
Cc1nn(C)c2sc(C(=O)N3CCN(S(=O)(=O)c4ccccc4Cl)CC3)cc12	none (no result: TSG101-PTAP inh, Vif-A3F inh, S-ASM inh, Akt phos inh, Vif-APOBEC3G blk)
Cc1nc(-c2ccc(F)cc2)n(CC(=O)Nc2cccc(C#N)c2)c(=O)c1CCO	none (no result: TSG101-PTAP inh, Vif-A3F inh, S-ASM inh, Akt phos inh, Vif-APOBEC3G blk)
O=C(N/N=C/C=C\c1ccco1)c1cccs1	Vif-A3F inh inconclusive, 12-LOX inh inconclusive
CCn1cc(CN2CCN(C(=O)c3ccco3)CC2)ccc1=O	none (no result: TSG101-PTAP inh, Vif-A3F inh, S-ASM inh, Akt phos inh, Vif-APOBEC3G blk)
CCc1nc2c(OCC(=O)c3ccc(Cl)cc3Cl)cccn2c1N(C=O)Cc1ccccc1	12-LOX inh 14.1µM (no result: TSG101-PTAP inh, Vif-A3F inh, S-ASM inh, Akt phos inh)
CCN(CC(=O)Nc1ccccc1C(F)(F)F)Cc1nc2ccccc2o1	none (no result: TSG101-PTAP inh, Vif-A3F inh, S-ASM inh, Akt phos inh, Vif-APOBEC3G blk)
COC(=O)C1(NC(=O)COc2cc(Cl)ccc2Cl)CCCCCC1	none (no result: TSG101-PTAP inh, Vif-A3F inh, S-ASM inh, Akt phos inh, Vif-APOBEC3G blk)
CC(C)C1NC(=O)N(Cc2cc(F)cc3cccnc23)C1=O (stereo unspecified)	none (no result: TSG101-PTAP inh, Vif-A3F inh, S-ASM inh, Akt phos inh, Vif-APOBEC3G blk)
Cc1cc(-c2ccccc2)cc(-c2ccccc2)n1	none (no result: TSG101-PTAP inh, Vif-A3F inh, S-ASM inh, Akt phos inh, Vif-APOBEC3G blk)
CN1CC(=O)N(c2ccccc2)Cc2c1ncnc2N1CCc2ccccc2C1	12-LOX inh 31.6µM (no result: TSG101-PTAP inh, Vif-A3F inh, S-ASM inh, Akt phos inh, Vif-APOBEC3G blk)
